The sample as a whole holds a higher share of hits than the screen did.
IL1B secr inh = qHTS for Inhibitors of Inflammasome Signaling: IL-1-beta AlphaLISA Primary Screen | AID 743279, 2014 | THP-1 LPS/ATP IL-1B secretion, AlphaLISA, 16 h; hits give low values | activity change, % at 57.5 µM | 4.7% of 360,000 active; in the data active means activity change below about -50%; inconclusive means mostly about -30% to -49%
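Secreted IL-1B measured by AlphaLISA bead assay after 16 h compound exposure of THP-1 cells; compounds (final up to 57.5 uM) added 1 h before LPS (250 ng/mL) and ATP (1.25 mM) stimulation; lower signal means less secretion.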
DT40 TDP1 CPT = qHTS for Inhibitors of human tyrosyl-DNA phosphodiesterase 1 (TDP1): qHTS in cells in presence of CPT; chicken DT40 Tdp1-/-;hTDP1 cells + 20 nM CPT, ATP luminescence, 48 h; Potency, µM (series often up to 46.2 µM), for the others: at the top dose activity change, negative = growth inhibition, usual class: inhibitors; 12% of 420,000 active; further: potency means the concentration at half of the fitted maximal effect; nearly all actives have a fitted effect of over 55% in size
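Cell growth measured by CellTiter-Glo luminescence after a minimum 48 h, 37 C compound exposure with 20 nM CPT in Tdp1-knockout DT40 cells stably expressing hTDP1, seeded 400/well; qHTS titration format.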
TDP1 cell noCPT = qHTS for Inhibitors of human tyrosyl-DNA phosphodiesterase 1 (TDP1): qHTS in cells in absence of CPT; DT40 Tdp1-/- hTDP1 cells, no CPT, ATP luminescence, 48 h; 15% of 420,000 active; Potency, µM (series often up to 46.2 µM), for the others: at the top dose activity change, negative = growth inhibition, hits mostly inhibitors; further: potency means the concentration at half of the fitted maximal effect; nearly all actives have a fitted effect of over 55% in size
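Stably hTDP1-transfected Tdp1-null chicken DT40 cells were treated with library compounds minus camptothecin and grown for at least 48 hr at 37 °C, after which cellular ATP was quantified by luminescence.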
ALOX12 inh = Primary qHTS assay for inhibitors of human arachidonate 12S-lipoxygenase (ALOX12): Round 2; purified 12hLO, xylenol orange hydroperoxide absorbance; Potency, µM (doses to about 108 µM), inactives show at the top dose activity change, negative = inhibition, most hits filed as inhibitors; 1.1% of 580,000 active; AID 1671190, 2021; further: potency means the concentration at half of the fitted maximal effect
Target sequence (P18054 whole entry, looked up): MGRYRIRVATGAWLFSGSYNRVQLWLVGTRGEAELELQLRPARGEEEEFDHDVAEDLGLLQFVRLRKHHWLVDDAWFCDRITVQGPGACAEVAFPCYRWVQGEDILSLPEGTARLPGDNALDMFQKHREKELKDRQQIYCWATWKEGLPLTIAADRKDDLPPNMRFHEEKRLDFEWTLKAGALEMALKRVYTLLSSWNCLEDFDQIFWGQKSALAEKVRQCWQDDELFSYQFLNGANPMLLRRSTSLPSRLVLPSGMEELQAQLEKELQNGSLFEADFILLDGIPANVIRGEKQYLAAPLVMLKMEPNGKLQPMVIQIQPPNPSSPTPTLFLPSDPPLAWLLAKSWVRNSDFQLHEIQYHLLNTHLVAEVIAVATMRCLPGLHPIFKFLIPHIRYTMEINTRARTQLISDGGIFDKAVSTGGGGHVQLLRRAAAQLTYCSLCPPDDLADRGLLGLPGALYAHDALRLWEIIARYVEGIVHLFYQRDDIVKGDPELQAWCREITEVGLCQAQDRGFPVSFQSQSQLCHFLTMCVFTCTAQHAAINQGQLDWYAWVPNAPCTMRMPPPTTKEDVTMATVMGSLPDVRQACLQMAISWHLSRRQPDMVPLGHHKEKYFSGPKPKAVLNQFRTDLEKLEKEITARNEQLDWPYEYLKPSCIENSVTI
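Purified human 12hLO at 150 nM in 25 mM Hepes, 0.01% Triton X-100, pH 7.0, preincubated 15 min at room temperature with compound. Reaction started with 40 uM arachidonic acid, 30 min at room temperature. Hydroperoxide measured by Fe-xylenol orange, 573/405 nm absorbance ratio.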
HT1080-NT tox = qHTS for induction of synthetic lethality in tumor cells producing 2HG: qHTS for the HT-1080-NT fibrosarcoma cell line; HT-1080-NT fibrosarcoma viability, CellTiter-Glo ATP luminescence, 48 h; Potency, µM (highest dose often 46.1 µM), inactives show top-dose activity, negative = less viability, hits mostly cytotoxic; 1.6% of 360,000 active; AID 686970, 2013;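 further: NT is the 2HG producing partner of a matched IDH1 knockdown line; potency means the concentration at half of the fitted maximal effect; 0% = DMSO-treated cells and -100% = media-only wells without cells; nearly all actives have a fitted effect of over 55% in size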
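HT-1080-NT fibrosarcoma cells (2HG-overproducing), 750 cells/well in RPMI with 5% FBS, dosed after 2 h and incubated 48 h at 37C. CellTiter-Glo luminescence normalized to DMSO and no-cell wells; concentration-response curves fitted and classed.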
HT1080 IDH1KD tx = qHTS for induction of synthetic lethality in tumor cells producing 2HG: qHTS for the HT-1080-IDH1KD cell line; AID 686971, 2013; Potency, µM (highest dose often 46.1 µM), for the others: at the top dose activity, negative = toxicity, most hits filed as cytotoxic; HT-1080 IDH1 knockdown viability, ATP luminescence, 48 h; 2% of 360,000 active;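 further: potency means the concentration at half of the fitted maximal effect; 0% = DMSO wells and -100% = cell-free medium wells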
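CellTiter-Glo luminescence after 48 h compound exposure at 37 degrees C of IDH1-knockdown HT-1080 cells in 5% FBS RPMI. %Activity scaled between DMSO wells and cell-free media wells, with curves fitted and assigned curve classes.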
The depositor's hits bear a star; ? = inconclusive; · = no result shown; ! = not confirmed by another sample; [ ] = remark or other dose. Unless noted, the call rests on the fitted dose curve; in most records, active means well fitted curve in the direction sought with a large enough effect; inconclusive means small, poorly fitted or top-dose-only effect, or another doubt; inactive means no such curve, though single readings can be large; an effect the other way counts as inactive or inconclusive. Unless noted, on the % scale 0 is the no-effect control and ±100 the full control effect.

SMILES	IL1B secr inh	DT40 TDP1 CPT	TDP1 cell noCPT	ALOX12 inh	HT1080-NT tox	HT1080 IDH1KD tx
COC1C(O)CC(OC2C(O)CC(OC3C(O)CC(OC4CCC5(C)C(CCC6[C@@H]5CC(O)C5(C)C(C7=CC(=O)OC7)CCC65O)C4)OC3C)OC2C)OC1C (some centres not stated)	·	·	·	6%	·	·
Cc1cc(C)c(OCC(=O)Nc2cccc(NC(=O)c3ccco3)c2)c(Br)c1	-55*	23µM*	13µM*	-1%	?	?
c1cnc(N2CCCC3(CCNCC3)C2)nc1	·	-2%	-24%	-4%[57.4 µM]	·	·
COc1ccc(-n2nnnc2C(c2ccccc2)N2CCC(n3c(=O)[nH]c4ccccc43)CC2)cc1 (configuration not stated)	?	16µM*	15µM*	?	?	?
COc1ccc(-n2c(/C=C\c3ccccc3F)nc3ccccc3c2=O)c(OC)c1	·	15µM*	23µM*	-24%	·	·
Cc1ccc2c(c1)C1CN(C)CCC1N2C(=O)Nc1ccc(Cl)cc1 (configuration not stated)	-72*	?	26µM*	-3%	?	?
CCCN1CCCc2cc(CN)ccc21	47	9.2µM*	18µM*	?	?	?
ClC1=C(Cl)C(Cl)=C(Cl)C1=C/C=C/c1ccccc1	13	5.2µM*	3.3µM*	?	-9%	-16%
C[N+](C)(C)CC1CCCCC1=O (configuration not stated)	·	·	·	13µM*	·	·
N#Cc1ccccc1CN1CCN(c2ccccc2)CC1	·	·	·	3%	·	·
O=C1NC(=O)C(=Cc2csc3ccccc23)C(=O)N1	-21	16µM*	18µM*	40µM*	0%	0%
O=c1c2ccccc2cnn1Cc1n[nH]c(=S)n1C1CC2CCC1C2 (configuration not stated)	4	?	18µM*	?	-4%	-12%
O[C@H]1[C@H](NCC2CCCC2)[C@@H](c2ccccc2)C[C@H]1O	·	·	·	18%[176 µM]	·	·
CCOc1ccc(S(=O)(=O)N(CC(=O)NCc2ccccc2OC)c2ccccc2)cc1	·	15µM*	16µM*	-17%	·	·
COC(=O)C1=C(c2cc3ccccc3o2)C[C@@H]2CC[C@H]1N2C	0	-20%	-19%	-7%	2%	-3%
COc1cccc(C(=O)c2c(N)c(-c3nc(-c4ccccc4)cs3)c3ccccn23)c1	·	?	21µM*	-24%	·	·
CC(C)CCN1CCCC2(CC(c3ccccn3)=NO2)C1 (configuration not stated)	·	·	·	4%[12.5 µM]	·	·
COc1cc(-c2ccc(-[n+]3nc(-c4ccccc4)nn3-c3ccc([N+](=O)[O-])cc3)c(OC)c2)ccc1-[n+]1nc(-c2ccccc2)nn1-c1ccc([N+](=O)[O-])cc1	·	2.7µM*	6µM*	·	·	·
CCC(=O)N1[C@H]2CC[C@@H]1c1cnc(-c3ccccc3)nc1C2	·	·	·	17%	·	·
O=c1cc[se]c2ccccc12	·	·	·	-7%	·	·
Cc1nc(N)nc(N2CC[C@@H]3CC[C@H](C2)N3C)c1CCC(=O)O	·	·	·	11%	·	·
CC#C[C@]1(O)CC[C@H]2[C@@H]3C[C@H](C)C4=CC(=O)CC[C@]4(C)[C@H]3CC[C@@]21C	·	·	·	-8%[22.9 µM]	·	·
Cc1nc(-c2ccccc2Br)cc([C@H]2CN3CC[C@H]2C[C@@H]3CNC(=O)c2ccccc2)n1	·	·	·	8%	·	·
Cc1ccc(/C(CSc2nccn2-c2ncc(C(F)(F)F)cc2Cl)=N\O)cc1	1	?	18µM*	?	-10%	-14%
O=c1c2ccccc2nc(/C=C/c2ccc(O)cc2)n1-c1ccccc1O	?	?	?	?	-10%	-18%
SMILES	IL1B secr inh	DT40 TDP1 CPT	TDP1 cell noCPT	ALOX12 inh	HT1080-NT tox	HT1080 IDH1KD tx
CN(C)P(=O)(NC(=O)c1cccn1C)N(C)C	-29	1%	-1%	18%	-4%	-2%
c1ccc2c(c1)CN(Cc1ccc3c(c1)OCO3)Cc1cnnn1-2	13	?	10µM*	-8%	-5%	-11%
CCOc1ccc(NC(=O)c2c(C)nn(Cc3ccccc3)c2Cl)cc1	10	0%	-4%	-2%	-11%	-11%
CC1=NOC2(CCN(Cc3cccnc3)C2)C1 (configuration not stated)	·	·	·	41%[176 µM]	·	·
CC(C)COP(=O)(c1ccc(N(C)C)cc1)C(Nc1ccccc1)c1ccccc1 (configuration not stated)	-3	?	29µM*	-10%	-12%	-6%
CSc1cc(-c2ccccc2)n(Cc2c(Cl)cccc2Cl)c(=O)c1C#N	0	4.6µM*	3.3µM*	26%	15%	8%
c1cncc(C2=NOC3(CCCN(CC4CCCCC4)C3)C2)c1 (configuration not stated)	·	·	·	3%[6.33 µM]	·	·
CCCCCCn1c(=O)c(C(=O)Nc2c(C)n(C)n(-c3ccccc3)c2=O)c(O)c2ccccc21	17	5.2µM*	6.5µM*	8%	?	-15%
CCCCC(CC)COP(=O)(OCC(CC)CCCC)OCC(CC)CCCC (configuration not stated)	-72*	?	?	9%	?	-4%
CC(C)(C)NC(=O)NC(O)C(Cl)(Cl)Cl (configuration not stated)	·	·	·	-21%	·	·
COC(=O)C1=C(c2cc3ccccc3o2)C[C@@H]2CC[C@H]1N2C(=O)N1CCC(O)CC1	6	?	23µM*	-23%	1%	-5%

Assay outcomes (PubChem BioAssay)
